Laboratory results as given in PubChem BioAssay AID504441 (Broad Institute, 2011).
About 1,300 (0.42%) of roughly 310,000 compounds were called active. Cut-off read from the data, not from the text of the source: active = inhibition above about 50%; inactive = the rest. For the sample, actives were picked, then their nearest neighbours and some compounds at random.

What follows are compounds tested against Dual specificity tyrosine-phosphorylation-regulated kinase 1A (Rattus norvegicus) (UniProt Q63470) (assay: rat Dyrk1A kinase inhibitors, primary screen, biochemical, single point, plate reader (AID 504441;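 note: plate controls were vehicle with enzyme for no effect and no enzyme for full effect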)). Settings: ADP-Glo luminescence, NFATc1 peptide, at 12.5 µM, hits give high values.
`COc1ccc(CCC(=O)Nc2ccc(Cl)c(S(=O)(=O)N3CCOCC3)c2)cc1OC` was tested, and the inhibition was -1.66% (inactive). With `CCOCCCNC(=O)C(NC(=O)c1ccccc1O)c1ccccc1` (stereo not given) the inhibition was 2.95% (inactive). In the case of `C=CC(=O)Nc1ccc(Nc2ccnc(Nc3ccc(N4CCN(C)CC4)cc3)n2)cc1`, the inhibition is reported as 24.1% (inactive). In the case of `CN(CCc1ccccc1)C(=O)c1cccc(NC(=O)Cc2cccc(NC(=O)C3CCCN(C(=O)CCc4ccccc4)C3)c2)c1` (stereo not given), the inhibition is reported as 0.419% (inactive). For `Oc1[nH]c2ccccc2c1N=Nc1c(F)c(F)c(F)c(F)c1F`, the inhibition was 4.41% (inactive). In the case of `O=C(Cc1ccc(Cl)cc1)c1ccccc1`, the inhibition is reported as -1.54% (inactive). `Nc1nonc1-n1nnc(C(=O)N/N=C/c2ccccc2O)c1CN1CCCC1` was tested, and the inhibition was 14.8% (inactive). In the case of `O=C1c2ccccc2C(=O)C1C(=O)C1CC1`, the inhibition is reported as -4.93% (inactive). With `O=c1c2ccccc2ncn1CCc1ccncc1` the inhibition was 7.95% (inactive). For `Cc1nc(Nc2ccccc2C)c2cnn(C)c2n1`, the inhibition was -5.25% (inactive). In the case of `O=C(Nc1cccc(Br)c1)C1CC(=O)N(C2CCCC2)C1` (stereo not given), the inhibition is reported as -2.1% (inactive). For `CCOC(=O)[C@H]1[C@H]2COc3ccc(Br)cc3[C@@H]2N2C(=O)CN(C)C(=O)[C@@]12C`, the inhibition was -7.39% (inactive). In the case of `CCOC(=O)COc1cc(O)c2c(=O)cc(-c3ccccc3)oc2c1`, the inhibition is reported as -1.6% (inactive). `N#CCc1c[nH]c2ccc([N+](=O)[O-])cc12` was tested, and the inhibition was 20% (inactive). For `COc1cc(OC)cc(-c2cc3ccc(F)cc3cn2)c1`, the inhibition was 13.1% (inactive). For `O=C(Nc1ccc(S(=O)(=O)N2CCOCC2)cc1)C1CCN(S(=O)(=O)c2ccc(Cl)cc2)CC1`, the inhibition was 7.12% (inactive). `CCOC(=O)C1CCCN(C(=O)C2CCN(S(=O)(=O)c3ccc(Cl)c(C(F)(F)F)c3)CC2)C1` (stereo not given) was tested, and the inhibition was -9.38% (inactive). In the case of `CC(=O)C1C(c2ccc(Cl)cc2)NC(=O)NC1(O)C(F)(F)F` (stereo not given), the inhibition is reported as 57.4% (active). In the case of `O=C(CC1SCCNC1=O)Nc1ccc(Cl)c(Cl)c1` (stereo not given), the inhibition is reported as -4.03% (inactive). With `COc1ccc(-c2cc(=O)c3c(O)cc(O[C@@H]4O[C@H](CO[C@@H]5O[C@@H](C)[C@H](O)[C@@H](O)[C@H]5O)[C@@H](O)[C@H](O)[C@H]4O)cc3o2)cc1O` the inhibition was -6.42% (inactive). With `O=C1NCC(Nc2ccccc2)C(=O)N1` (stereo not given) the inhibition was -0.332% (inactive). `CC(=NNC(=S)N1CCCCCC1)c1ccccn1` was tested, and the inhibition was 0.973% (inactive). With `COc1ccc(Nc2nc(-c3cccnc3)nc3ccccc23)cn1` the inhibition was 24.1% (inactive). In the case of `CCCN(C(=O)COC(=O)CNS(=O)(=O)c1ccc(NC(C)=O)cc1)C1CCS(=O)(=O)C1` (stereo not given), the inhibition is reported as 7.58% (inactive). `NNC(=O)c1nnn(-c2nonc2N)c1CN1CCCC1` was tested, and the inhibition was 15.1% (inactive). With `NC(CSC1(c2ccccc2)c2ccccc2-c2ccccc21)C(=O)O` (stereo not given) the inhibition was -0.913% (inactive). With `CC1CCCN(C(=O)Cn2c(=O)oc3cc(S(=O)(=O)N4CCCCC4C)ccc32)C1` (stereo not given) the inhibition was 0.0944% (inactive). For `CC(C)c1ccc(C=NNc2ccc([N+](=O)[O-])cn2)cc1`, the inhibition was -3.91% (inactive). In the case of `Cc1nc2ccccc2nc1N/N=C/c1ccc(O)cc1O`, the inhibition is reported as 9.74% (inactive). For `O=C(Nc1cccc(-c2nc3ccccc3[nH]2)c1)c1ccc(C(=O)Nc2cccc(-c3nc4ccccc4[nH]3)c2)cc1`, the inhibition was 4.53% (inactive). With `CN(CCc1ccccc1)C(=O)c1cccc(NC(=O)Cc2cccc(NC(=O)C3CCCN(C(=O)C4CCC4)C3)c2)c1` (stereo not given) the inhibition was -0.693% (inactive). `Nc1nonc1-n1nnc(C(=O)N/N=C\c2ccncc2)c1CN1CCCCC1` was tested, and the inhibition was 77.4% (active). For `O=C(NC(Nc1nc2ccc([N+](=O)[O-])cc2s1)(C(F)(F)F)C(F)(F)F)c1ccccc1`, the inhibition was 73.9% (active). `COc1cccc2c(O)cc(=O)n(C)c12` was tested, and the inhibition was 26.6% (inactive). In the case of `CC1CCN(C2=NC(=O)/C(=C/c3ccc(O)cc3)S2)CC1`, the inhibition is reported as 22.4% (inactive). In the case of `COc1ccc2oc(C)c(NC(C)=O)c2c1`, the inhibition is reported as 1.53% (inactive). In the case of `O=[N+]([O-])c1ccc(NS(=O)(=O)c2ccccc2)c(Cl)c1`, the inhibition is reported as -7.67% (inactive). `O=C(NCc1ccco1)c1sc2cccc(F)c2c1Cl` was tested, and the inhibition was 1.99% (inactive). With `COc1ccc2oc(N)c(C=O)c(=O)c2c1` the inhibition was 59.5% (active). With `CCOC(=O)c1ccccc1OC(=O)Oc1ccccc1C(=O)OCC` the inhibition was 4.02% (inactive). `COc1ccc(S(=O)(=O)N2CCc3ccccc32)cc1C(=O)Nc1cc(S(C)(=O)=O)ccc1Cl` was tested, and the inhibition was -1.51% (inactive). `CCOC(=O)N(Cc1ccccc1)C1CC1` was tested, and the inhibition was -0.945% (inactive). `CCn1c(=O)c2cc(C(=O)Nc3cccc(C(C)=O)c3)sc2c2ccccc21` was tested, and the inhibition was -0.698% (inactive). `Oc1ccc(-c2[nH]ncc2-c2nc3ccccc3s2)c(O)c1` was tested, and the inhibition was 66.5% (active). For `N#Cc1cccc(CN2CCC(=O)N([C@H](CO)c3ccccc3)CC2)c1`, the inhibition was 50.1% (active). In the case of `O=C1C2C3C=CC(C3)C2C(=O)N1c1ncc([N+](=O)[O-])s1` (stereo not given), the inhibition is reported as -1.64% (inactive). With `O=C(Nc1cccc2ncccc12)c1ccc(-c2ccc(Cl)cc2Cl)o1` the inhibition was 12.4% (inactive). For `Cc1ccc(/C=C(\C#N)C(=O)Nc2cccc3ncccc23)o1`, the inhibition was 84.4% (active). In the case of `Cc1ccc(S(=O)(=O)N2CCN(C(=O)COC(=O)/C=C/c3cccc(Cl)c3)CC2)c(C)c1`, the inhibition is reported as 2.98% (inactive). In the case of `CN1CCN(/N=C/c2ccc(-c3ccc([N+](=O)[O-])cc3)o2)CC1`, the inhibition is reported as 4.45% (inactive). For `COC1=CC(=O)OC(C)(c2ccccc2)C1` (stereo not given), the inhibition was 1.06% (inactive). `COc1ccc(CNCCCNCc2ccc(OC)c(OC)c2)cc1OC` was tested, and the inhibition was -3.55% (inactive). In the case of `Oc1ccc(-c2csc(Nc3cccnc3)n2)cc1`, the inhibition is reported as 53.9% (active). In the case of `O=C1/C(=C/c2ccc3c(c2)OCO3)Oc2cc(OCC(=O)N3CC(O)C[C@H]3C(=O)O)ccc21` (stereo not given in full), the inhibition is reported as 70.2% (active). With `CN1C(=O)/C(=C\c2ccc(-c3ccccc3)o2)SC1=S` the inhibition was -4.31% (inactive).
